Measurements as given in PubChem BioAssay (NCATS).
Inconclusive results are not listed. A call without a number means that no potency is given here. The source made the active and inactive calls. Calls come from the whole dose curve; as a rule, active = well fitted cell-killing curve with a large enough effect; inconclusive = small, poorly fitted or top-dose-only effect; inactive = flat fitted curve, though single readings scatter.

Test: qHTS of pediatric cancer cell lines to identify multiple opportunities for drug repurposing: Primary screen for TC32 cells (AID 1347089); note: nearly all actives have a fitted effect of over 60% in size
Conditions: TC32 Ewing sarcoma viability, CellTiter-Glo luminescence, 48 h; series mostly up to 45.8 µM
Excerpt: Drug repurposing or repositioning has been offered as a strategy for drug development in oncology programs. This approach has special potential for childhood cancers and other rare or orphan diseases, where the expected return on new drug development has been a disincentive to pharmaceuticals.
In this project we exploit the poly-pharmacology of drugs to discover new indications via phenotypic screening of a panel of 19 well-characterized cell lines derived from solid tumors seen in children and adolescents. The goal is to identify approved drugs with previously unrecognized anticancer properties that has the potential to reveal new mechanisms and biological processes involved in carcinogenesis or drug resistance. We employed a titration-based paradigm (quantitative high-throughput screening or qHTS), where all compounds were tested at multiple concentrations for their effect on cell viability. Concentration-response curves (CRCs) were derived directly from the primary screen, and both potency and efficacy values were used to identify compounds with robust bioactivity profiles. We screened the NIH Chemical Genomics Center (NCGC) Pharmaceutical Collection (NPC) and Mechanism Interrogation Plate (MIPE) small molecule collections of approved and investigational compounds against these cell lines; and measured metabolically active cells after 48 hours of compound treatment as a proxy for cell viability.
Assay Submitter: Nathalia J. Martinez, National Center for Advancing Translational Sciences, National Institutes of Health, Rockville, MD, USA; email: natalia.martinez@nih.gov
[1] Shen, M et al. Quantitative high-throughput phenotypic screening of pediatric cancer cell lines identifies multiple opportunities for drug repurposing. Oncotarget 2017 Dec 19;9(4):4758-4772. PMID 29435139.
The cells were obtained from University of North Carolina (UNC), Pediatric Preclinical Testing Program (PPT), and Coriell Institute (CI).
qHTS cell viability assay:
Cells were assayed in growth media at a density of 500-1,000 cells/well. Five microliters of cells were dispensed into 1,536-well, white, solid-bottom, TC-treated plates (Greiner Bio One) using a multidrop dispenser and incubated at 37 degrees C, 5% CO2, under a humidified atmosphere for 5 hours. Twenty-three nanoliters of compounds and controls (neutral control DMSO or positive control bortezomib at final concentration of 2.3 uM) were subsequently transferred by Kalypsys pintool. For primary screens, the MIPE collection was tested at 11-point dilutions (final concentrations range from 0.78 nM to 46 µM) and the NPC collection at 8-point dilutions (final concentrations range from 0.59 nM to 46 µM). Compounds tested in follow-up screens were assayed at 11-point dilutions. Cells were incubated for 48 hours, followed by addition of 3 uL of CellTiter-Glo (Promega). After a 15min incubation at room temperature, samples were analyzed for luminescence intensity using a ViewLux High-throughput CCD imager equipped with clear filters.
Potency is the fitted concentration of half-maximal effect.

Row | SMILES | Potency
1 | CN1CCCN=C1/C=C/c1cccs1 | inactive
2 | CO/N=C(/C(=O)N[C@@H]1C(=O)N2C(C(=O)O)=C(Cn3nnc(C)n3)CS[C@H]12)c1csc(N)n1 | inactive
3 | CCOC(=O)NNc1ccc(N(CC)CC(C)O)nn1 (stereo not given) | inactive
4 | CC(=O)N(c1onc(C)c1C)S(=O)(=O)c1ccc(N)cc1 | inactive
5 | CSc1ccc(/C=C2/C(C)=C(CC(=O)O)c3cc(F)ccc32)cc1 | inactive
6 | CCCCC(=O)OCC(=O)[C@H]1[C@H](C)C[C@H]2[C@@H]3C[C@H](F)C4=CC(=O)C=C[C@]4(C)[C@@]3(F)[C@@H](O)C[C@@]21C | inactive
7 | NS(=O)(=O)c1ccc(N2CCCCS2(=O)=O)cc1 | inactive
8 | CCc1cc(S(=O)(=O)O)c2cc(C(C)C)cccc1-2 | inactive
9 | C[C@@H]1CCC[C@H](C)N1CCCC(O)(c1ccccc1)c1ccccn1 (stereo not given in full) | inactive
10 | NS(=O)(=O)c1cc(C(=O)NN2C[C@H]3[C@H]4CCC(C4)[C@H]3C2)ccc1Cl | inactive
11 | CC(C)C(=O)OCc1cccc(OC(=O)[C@@H]2N3C(=O)[C@@H](NC(=O)Cc4ccccc4)[C@H]3SC2(C)C)c1 | inactive
12 | O=S(=O)(O)c1ccc2nc(-c3ccccc3)[nH]c2c1 | inactive
13 | CCC[C@H](N[C@@H](C)C(=O)N1[C@H](C(=O)O)C[C@@H]2CCCC[C@@H]21)C(=O)OCC | inactive
14 | NC(=O)NS(=O)(=O)c1ccc(Cl)cc1 | inactive
15 | Cc1ccc(C(C)OC(=O)C2(C)CCC(C(=O)O)C2(C)C)cc1 (stereo not given) | inactive
16 | O=C(O)CCC(=O)OC[C@@H](NC(=O)C(Cl)Cl)[C@H](O)c1ccc([N+](=O)[O-])cc1 | inactive
17 | CC1CCCCN1CCCOC(=O)c1ccc(OC2CCCCC2)cc1 (stereo not given) | inactive
18 | CCCCC/C=C\C/C=C\CCCCCCCC(=O)NC(C)c1ccccc1 (stereo not given) | inactive
19 | CCOC(=O)C1=C(C)NC(C)=C(C(=O)OCC)C1c1ccccc1/C=C/C(=O)OC(C)(C)C | inactive
20 | NC(=O)COCCN1CCN(C(c2ccccc2)c2ccc(Cl)cc2)CC1 (stereo not given) | inactive

Row | SMILES | Potency
21 | O=C1[C@@H]2[C@H]3CC[C@H](C3)[C@@H]2C(=O)N1CCCCN1CCN(c2ncccn2)CC1 | inactive
22 | O=C(O)CCCC[P+](c1ccccc1)(c1ccccc1)c1ccccc1 | inactive
23 | CC(C)OP(=O)(CP(=O)(OC(C)C)OC(C)C)OC(C)C | inactive
24 | Cc1cc(O)c2c(O)c3c(O)cccc3cc2c1 | inactive
25 | OCc1c[nH]c2ccccc12 | inactive
26 | Cc1sccc1Br | inactive
27 | Cc1cc(CCCOc2c(C)cc(-c3noc(C(F)(F)F)n3)cc2C)on1 | inactive
28 | CCOc1ncc(F)c(=O)[nH]1 | inactive
29 | CC(C)=CCNc1ncnc2c1ncn2[C@@H]1O[C@H](CO)[C@@H](O)[C@H]1O | 5920 nM (active)
30 | C#CC(C)(CC)OC(=O)c1ccccc1C(=O)O (stereo not given) | inactive
31 | O=C(O)Cc1ccc(OCCNC[C@H](O)c2ccccc2)cc1 | inactive
32 | COC(=O)C1=C(C)NC(C)=C(C(=O)OCCc2ccc(N3CCN(C(c4ccccc4)c4ccccc4)CC3)cc2)C1c1cccc([N+](=O)[O-])c1 (stereo not given) | inactive
33 | Cc1cc(O)c(C)c(C)c1O | inactive
34 | CCOC(=O)CN1CCCC1=O | inactive
35 | Cc1ccc(-c2ccccc2C#N)cc1 | inactive
36 | Nc1nc2ccccc2n1Cc1ccc(F)cc1 | inactive
37 | CCc1cc2cc(OC)c(OC)cc2c(Cc2ccccc2)n1 | inactive
38 | CC[C@@]1(O)C(=O)OCc2c1cc1n(c2=O)Cc2c-1nc1ccccc1c2/C=N/OC(C)(C)C | 29.7 nM (active)
39 | Cc1oc(-c2ccccc2)nc1CCC(=O)c1ccc(CC2SC(=O)NC2=O)cc1 (stereo not given) | inactive
40 | O=C(CCC1CCN(Cc2ccccc2)CC1)c1ccc2c(c1)NCCCC2 | inactive
